Test [1] is described as follows: ATG_CMV_CIS: Attagene CIS-FACTORIAL HepG2 Assay for human CMV (Internal Marker) (AID 2282928).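 Further: endpoint acts as a background internal control marker rather than a target.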 Particulars: HepG2 CMV promoter reporter, transcription factor profiling; actives raise or lower the signal. The gist of the method: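 Endogenous transcription factor activity read in HepG2 via transfected cis-promoter reporter units. After 24 h dosing, reporter mRNA measured by RT-PCR/capillary electrophoresis; gain or loss of signal fit relative to DMSO.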

Test [2] is described as follows: ATG_DR4_LXR_CIS: Attagene CIS-FACTORIAL HepG2 Assay for human Liver X Receptor (LXR), DR4 submotif (AID 2282929). Particulars: HepG2 Attagene DR4 cis-reporter, mRNA transcription; actives raise or lower the signal. The gist of the method:
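Total RNA from 24 h-treated, MRTU-transfected HepG2 cells underwent reverse transcription, PCR, fluorescent primer extension and restriction digestion before capillary electrophoresis. Both increases and decreases in reporter signal were fitted against DMSO.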

The nature of test [3]: ATG_AP_2_CIS: Attagene CIS-FACTORIAL HepG2 Assay for human Activator Protein 2 (AP-2) (AID 2282932). The following applies: HepG2 AP-2 cis-reporter, Attagene transcription factor profiling; actives raise or lower the signal. The gist of the method:
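HepG2 cells transiently transfected with cis-element reporter units and exposed for 24 h. Reporter mRNA measured by RT-PCR, FAM labelling, HpaI digestion and capillary electrophoresis. Changes in either direction fitted relative to DMSO.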

The target of test [4] is Transcription factor E2F1 (Homo sapiens) (UniProt Q01094). Nature of the test: ATG_E2F_CIS: Attagene CIS-FACTORIAL HepG2 Assay for human E2F Transcription Factor 1 (AID 2282935). The following applies: HepG2 Attagene cis-reporter, E2F reporter RNA transcripts; actives raise or lower the signal. The gist of the method: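 Endogenous E2F1 activity read through cis-promoter reporter units transfected into HepG2. After 24 h compound treatment, reporter mRNA measured by RT-PCR, HpaI digestion and capillary electrophoresis. Bidirectional fit versus DMSO.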
Chain of Transcription factor E2F1 (Homo sapiens) (Q01094 whole entry, looked up): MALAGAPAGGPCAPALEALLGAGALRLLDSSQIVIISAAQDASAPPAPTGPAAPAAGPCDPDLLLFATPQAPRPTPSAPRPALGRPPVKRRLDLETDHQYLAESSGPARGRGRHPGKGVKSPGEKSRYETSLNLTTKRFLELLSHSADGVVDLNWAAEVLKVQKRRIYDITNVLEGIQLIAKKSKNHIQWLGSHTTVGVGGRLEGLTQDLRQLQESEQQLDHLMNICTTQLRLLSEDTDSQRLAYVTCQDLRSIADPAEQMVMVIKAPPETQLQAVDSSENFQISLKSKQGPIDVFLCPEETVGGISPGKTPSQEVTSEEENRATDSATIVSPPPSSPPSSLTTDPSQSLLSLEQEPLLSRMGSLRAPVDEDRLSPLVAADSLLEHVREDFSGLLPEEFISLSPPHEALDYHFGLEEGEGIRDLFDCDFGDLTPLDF

Test [5] can be described thus: ATG_M_61_CIS: Attagene CIS-FACTORIAL HepG2 Assay for M61 Transcription Factor (Internal Marker) (AID 2282937). The following applies: HepG2 Attagene CIS-FACTORIAL M61 internal marker reporter; actives raise or lower the signal. The essentials:
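Transfect HepG2 with MRTUs; dose 24 h; isolate RNA; reverse-transcribe with DNase I treatment; PCR-amplify, FAM-label and cut with HpaI for 2 h at 37 C; resolve by CE. Bidirectional fitting against DMSO.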

Test [6] in a line: ATG_EGR_CIS: Attagene CIS-FACTORIAL HepG2 Assay for human Early Growth Response 1 (EGR1) (AID 2282938). The following applies: HepG2 Attagene CIS-FACTORIAL EGR reporter mRNA; actives raise or lower the signal. The essentials:
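After a 24 h treatment of transiently transfected HepG2 cells, total RNA was reverse-transcribed and reporter sequences PCR-amplified, labelled and run on capillary electrophoresis. Reporters sit under cis-regulatory promoters sensing endogenous factors.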

The nature of test [7]: ATG_Ets_CIS: Attagene CIS-FACTORIAL HepG2 Assay for human Erythroblast Transformation Specific (ETS) (AID 2282941). Particulars: HepG2 ETS cis-reporter transcription, actives raise or lower the signal. The essentials: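 Steps: transfect HepG2 with multiple reporter units; treat compound 24 h; isolate RNA, DNase-treat, reverse-transcribe; PCR-amplify, label with 6-FAM, digest with HpaI; separate by capillary electrophoresis. Activity fitted both directions versus DMSO.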

The target of test [8] is Hepatocyte nuclear factor 3-beta (Homo sapiens) (UniProt Q9Y261). Nature of the test: ATG_FoxA2_CIS: Attagene CIS-FACTORIAL HepG2 Assay for human Forkhead box A2 (FOXA2) (AID 2282942). The following applies: HepG2 cis-reporter transcription factor activity, 24 h; actives raise or lower the signal. The gist of the method:
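24 h dosing of HepG2 bearing cis-reporter constructs; mRNA readout by RT-PCR/CE fluorescence; bidirectional fit, DMSO baseline.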

Test [9] can be described thus: ATG_FoxO_CIS: Attagene CIS-FACTORIAL HepG2 Assay for human Forkhead box O (FoxO) (AID 2282943). The following applies: HepG2 Attagene cis-reporter, FoxO element, mRNA; actives raise or lower the signal. The essentials:
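Read-out: fluorescence of 6-FAM-labelled reporter cDNA fragments resolved by capillary electrophoresis. Transiently transfected HepG2 cells were dosed for 24 h; activity fitted in both directions relative to DMSO controls.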

A short description of test [10]: ATG_GATA_CIS: Attagene CIS-FACTORIAL HepG2 Assay for human GATA Binding Protein (AID 2282944). The following applies: HepG2 GATA cis-element reporter, Attagene multiplex mRNA; actives raise or lower the signal. The essentials: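 DMSO serves as negative control and baseline for bidirectional fitting of reporter mRNA changes. HepG2 cells bearing transiently transfected cis-promoter reporters were exposed 24 h; transcripts detected via RT-PCR and capillary electrophoresis.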

A short description of test [11]: ATG_ISRE_CIS: Attagene CIS-FACTORIAL HepG2 Assay for human Interferon Regulatory Factor 1 (IRF1) binding to an Interferon-Stimulated Response Element (ISRE) (AID 2282948). Particulars: HepG2 ISRE cis-reporter (Attagene), mRNA transcription readout; actives raise or lower the signal. The essentials:
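Transfected HepG2 (multiple reporter transcription units, cis elements) dosed 24 h. RNA → oligo(dT) RT → PCR → 6-FAM primer extension → HpaI → CE. DMSO = negative control/baseline.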

Test [12] in a line: ATG_M_32_CIS: Attagene CIS-FACTORIAL HepG2 Assay for M32 Transcription Factor (Internal Marker) (AID 2282949).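 Further: background control marker of the multiplexed CIS panel rather than a real target.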 The following applies: HepG2 Attagene cis-factorial M32 reporter, mRNA; actives raise or lower the signal. The essentials: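 Fluorescent capillary electrophoresis peaks of HpaI-digested, FAM-labelled RT-PCR reporter products give the signal. Source: transiently transfected human liver HepG2 cells, 24 h after chemical dosing; bidirectional fitting against DMSO.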

The nature of test [13]: ATG_MRE_CIS: Attagene CIS-FACTORIAL HepG2 Assay for human Metal Responsive Element (MRE) (AID 2282954). Particulars: HepG2 MRE cis-reporter transcription, Attagene multiplex; actives raise or lower the signal. The gist of the method: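 HepG2 cells transiently transfected with cis-element-driven reporter units; mRNA measured 24 h after dosing. Reporter transcripts quantified by RT-PCR, FAM labelling, HpaI digestion and capillary electrophoresis; bidirectional fit versus DMSO.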

The target of test [14] is Paired box protein Pax-6 (Homo sapiens) (UniProt P26367). Nature of the test: ATG_Pax6_CIS: Attagene CIS-FACTORIAL HepG2 Assay for human Paired Box 6 (PAX6) (AID 2282956). The following applies: HepG2 CIS-FACTORIAL PAX6 reporter transcription, RNA readout; actives raise or lower the signal. The essentials: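 Transient MRTU transfection of HepG2 → compound exposure 24 h → TriZol RNA, oligo(dT) RT → PCR, 6-FAM primer extension, HpaI cut → capillary electrophoresis; activity fitted both directions against DMSO.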
Chain of Paired box protein Pax-6 (Homo sapiens) (P26367 whole entry, looked up): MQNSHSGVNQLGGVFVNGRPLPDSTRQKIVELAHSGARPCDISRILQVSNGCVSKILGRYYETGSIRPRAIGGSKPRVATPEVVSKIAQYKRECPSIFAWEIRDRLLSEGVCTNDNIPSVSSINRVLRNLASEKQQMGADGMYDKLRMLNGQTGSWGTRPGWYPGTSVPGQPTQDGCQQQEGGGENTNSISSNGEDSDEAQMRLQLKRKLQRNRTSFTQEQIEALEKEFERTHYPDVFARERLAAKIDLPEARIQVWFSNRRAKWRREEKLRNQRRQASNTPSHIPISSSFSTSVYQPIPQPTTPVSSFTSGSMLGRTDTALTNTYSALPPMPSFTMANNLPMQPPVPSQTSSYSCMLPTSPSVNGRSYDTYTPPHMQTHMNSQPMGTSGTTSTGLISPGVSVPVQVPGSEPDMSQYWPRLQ

Test [15] can be described thus: ATG_PXRE_CIS: Attagene CIS-FACTORIAL HepG2 Assay for human Pregnane X Receptor Element (PXRE) (AID 2282957). The following applies: HepG2 Attagene CIS-FACTORIAL PXRE reporter, mRNA; actives raise or lower the signal. The essentials:
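Transiently transfected HepG2 cells were dosed and incubated for 24 h. RNA was then isolated, DNase-treated, reverse-transcribed and reporter sequences amplified. Labeled, HpaI-digested fragments were quantified by capillary electrophoresis against DMSO.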

Test [16] can be described thus: ATG_Sox_CIS: Attagene CIS-FACTORIAL HepG2 Assay for human SRY-box transcription factor (SOX) (AID 2282960). The following applies: HepG2 Attagene cis-factorial SOX reporter, mRNA; actives raise or lower the signal. The essentials: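 HepG2, cis reporter units, 24 h exposure. Reporter mRNA: RT-PCR → FAM labelling → HpaI → CE fluorescence. Bidirectional fit vs DMSO.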

Test [17] can be described thus: ATG_SREBP_CIS: Attagene CIS-FACTORIAL HepG2 Assay for human Sterol Regulatory Element Binding (SREBP) (AID 2282962). The following applies: HepG2 Attagene cis-factorial SREBP reporter, mRNA; actives raise or lower the signal. The gist of the method: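 Transfected HepG2 (cis-regulated reporter library, endogenous TFs) → compound 24 h → total RNA → oligo(dT) RT → reporter-specific PCR → FAM primer extension, HpaI cut → CE fluorescence. Fit bidirectional vs DMSO.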

The nature of test [18]: ATG_TCF_b_cat_CIS: Attagene CIS-FACTORIAL HepG2 Assay for human T-Cell-Factor with beta-catenin (TCF/b-cat) (AID 2282965). The following applies: HepG2 TCF/beta-catenin cis-reporter transcription, actives raise or lower the signal. The essentials:
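HepG2, transient MRTU transfection, cis-element-driven reporters (endogenous TFs). 24 h compound exposure. Readout: reporter mRNA by RT-PCR + 6-FAM primer extension, HpaI digest, capillary electrophoresis. Gain/loss fit vs DMSO baseline.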

The nature of test [19]: ATG_TAL_CIS: Attagene CIS-FACTORIAL HepG2 Assay for human TAL Basal Promoter (AID 2282966).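 Further: background control endpoint measuring basal TAL promoter reporter mRNA not a specific factor.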 Particulars: HepG2 Attagene cis-factorial TAL promoter reporter; actives raise or lower the signal. The essentials: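 Readout: reporter mRNA, fluorescence by CE. System: HepG2, transient multi-reporter transfection, endogenous TF activity. Exposure: 24 h. Analysis: bidirectional, DMSO-normalized; background control.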

Test [20] can be described thus: ATG_TGFb_CIS: Attagene CIS-FACTORIAL HepG2 Assay for human Transforming Growth Factor (TGF) (AID 2282967). Particulars: HepG2 Attagene CIS TGFb reporter, mRNA transcription; actives raise or lower the signal. The gist of the method: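 Transcript-level reporter readout: HepG2 transfectants, 24 h exposure, RNA to cDNA, reporter-specific PCR, fluorescent primer extension, capillary sizing against ROX standards. Gain- or loss-of-signal relative to DMSO.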

A word on the AC50: it is the concentration giving half of the maximal activity seen.

Each structure is given as a SMILES string. Calls of active or inactive are those of the source. How the source made its calls: active means hit-call score of the fitted dose curve at least 0.9, where 1 is the maximum; inactive means score below 0.9.

Chain of Hepatocyte nuclear factor 3-beta (Homo sapiens) (Q9Y261 whole entry, looked up): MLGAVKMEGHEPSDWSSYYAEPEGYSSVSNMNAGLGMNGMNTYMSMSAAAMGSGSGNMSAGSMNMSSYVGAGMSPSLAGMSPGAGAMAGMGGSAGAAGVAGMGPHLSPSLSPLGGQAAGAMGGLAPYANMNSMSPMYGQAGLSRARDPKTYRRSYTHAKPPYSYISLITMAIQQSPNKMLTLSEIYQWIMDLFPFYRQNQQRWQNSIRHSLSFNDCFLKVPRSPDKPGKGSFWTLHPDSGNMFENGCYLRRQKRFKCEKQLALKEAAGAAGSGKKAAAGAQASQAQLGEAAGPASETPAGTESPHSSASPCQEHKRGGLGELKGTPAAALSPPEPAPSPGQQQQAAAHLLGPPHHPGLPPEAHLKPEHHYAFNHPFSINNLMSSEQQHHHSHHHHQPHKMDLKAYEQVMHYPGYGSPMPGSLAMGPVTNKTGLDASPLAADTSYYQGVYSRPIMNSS

Consider `CCCCNP(N)(N)=S`, for which the molecule was called inactive in test [1], in [2], in [3], in test [4], in [5] and in [6]. Also, the molecule was called inactive in [7], in test [8], in test [9], in test [10], in [11] and in test [12]. The call in [13], in test [14], in test [15], in test [16], in test [17] and in test [18] was inactive. The molecule was called inactive in [19] and in [20].
Regarding `Nc1ccccc1`, the outcome in [1], in test [2], in test [3], in test [4], in test [5] and in test [6] was inactive. Also, the call in [7], in test [8], in test [9], in test [10], in [11] and in test [12] was inactive. Besides, the molecule was called inactive in test [13], in test [14], in [15], in test [16], in test [17] and in test [18]. Also, the outcome in test [19] and in test [20] was inactive.
As to `CCNCC`, the result in test [1], in [2], in [3], in test [4], in test [5] and in [6] was inactive. The molecule was classed as inactive in test [7], in test [8], in [9], in test [10], in [11] and in test [12]. Also, the call in test [13], in test [14], in test [15], in [16], in [17] and in [18] was inactive. The molecule was classed as inactive in test [19] and in test [20].
As for `CC1(C)C(=O)NC(=O)NC1=O`, the outcome in test [1], in [2], in [3], in test [4], in test [5] and in test [6] was inactive. Besides, the molecule was called inactive in test [7], in test [8], in test [9], in test [10], in test [11] and in test [12]. Also, the molecule was called inactive in test [13], in test [14], in test [15], in test [16], in [17] and in [18]. Also, the molecule was classed as inactive in test [19] and in test [20].
As to `O=P(O)(Oc1ccccc1)Oc1ccccc1`, the molecule was called inactive in test [1], in test [2], in test [3], in [4], in test [5] and in test [6]. Further, the molecule was classed as inactive in test [7], in test [8], in test [9], in test [10], in [11] and in [12]. Besides, the molecule was classed as inactive in [13], in test [14], in test [16], in test [17], in [18] and in [19]. Besides, the outcome in test [20] was inactive. Further, in test [15], the AC50 is 74.2 µM (active).
On to `CCC1CCC(=O)O1` (stereo not given), for which the result in test [1], in test [2], in [3], in test [4], in test [5] and in test [6] was inactive. For the same molecule, the molecule was called inactive in [7], in test [8], in test [9], in test [10], in test [11] and in [12]. Further, the call in test [13], in [14], in test [16], in [17], in test [18] and in test [19] was inactive. Further, in test [20], the outcome was inactive. Besides, the AC50 in test [15] was 27.3 µM (active).

The values above are taken from PubChem BioAssay (EPA / NIEHS).
